Source: PubChem BioAssay
This is a sample that favours compounds with a hit; in the whole collection about 3.4% have one here.
eIF4E-4G inh – eIF4E–eIF4G protein interaction inhibitors, primary screen, biochemical, uHTS, TR-FRET, eIF4GI fragment; TR-FRET eIF4E-eIF4GI(517-606) binding, 2 h; inhibition, % at 21.7 µM; 0.37% of 220,000 active; Eukaryotic translation initiation factor 4E (Mus musculus) + Eukaryotic translation …
Mcl1 Bid PPI – Mcl-1/Bid binding inhibitors, primary screen, biochemical, TR-FRET, 1536-well; Induced myeloid leukemia cell differentiation protein Mcl-1 (Homo sapiens), Q07820; TR-FRET Mcl-1/Bid-Dy647 peptide binding; inhibition, % at 21.7 µM; 0.97% of 220,000 active; AID 1021, 2008;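 active means compounds that cut the binding signal by more than half at the single screening dose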;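 further: His-tagged Mcl-1 with europium anti-His antibody binding Bid BH3 peptide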
p47phox inh – p47phox/p22phox peptide binding inhibitors, primary screen, biochemical, uHTS, NADPH oxidase regulatory subunit; inhibition, % at 24.7 µM; Neutrophil cytosol factor 1 (Homo sapiens), P14598; fluorescence polarization, 2 h; 0.53% of 220,000 active
14-3-3 Bad PPI – inhibitors of 14-3-3 zeta/Bad binding, primary screen, biochemical, TR-FRET, bovine 14-3-3 zeta; 14-3-3 protein zeta/delta (Bos taurus), P63103; TR-FRET 14-3-3zeta/Dy647-pBad peptide displacement, 1 h; inhibition, % at 21.7 µM; 0.71% of 220,000 active; AID 781, 2007;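 active means inhibition above about 70%, limit read from the data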
Bim-Mcl-1 – inhibitors of Bim peptide binding to Mcl-1, primary screen, biochemical, bead-based flow cytometry, multiplex | Induced myeloid leukemia cell differentiation protein Mcl-1 (Homo sapiens), Q07820 | Bim peptide-Mcl-1 binding | inhibition, % at 10 µM | 0.1% of 190,000 active; in the data active means inhibition above about 40%
Mcl1 Noxa PPI – Mcl-1/Noxa binding inhibitors, primary screen, biochemical, TR-FRET, 1536-well; AID 1022, 2008; 1.5% of 220,000 active; Induced myeloid leukemia cell differentiation protein Mcl-1 (Homo sapiens), Q07820; inhibition, % at 21.7 µM; TR-FRET Mcl-1/Noxa peptide binding, 2 h;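 active means compounds that cut the protein-peptide binding signal by more than 50% relative to plate controls in a single-dose test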;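 further: His-tagged Mcl-1 with rhodamine Noxa BH3 peptide and terbium anti-His antibody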
Hits are given with their value; – = inactive; · = no result shown; + = active, no number; ! = repeats disagree; [ ] = remark or other dose.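 How the source made its calls, unless noted: active means inhibition above about 30% (limit read from the data); inactive means the rest.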

SMILES | eIF4E-4G inh | Mcl1 Bid PPI | p47phox inh | 14-3-3 Bad PPI | Bim-Mcl-1 | Mcl1 Noxa PPI
CC#CCN(CC#CC)S(=O)(=O)c1ccc(S(=O)(=O)N2CCOCC2)cc1 | · | – | 194 | · | – | –
O=C(Nc1ccc(N2CCCC2=O)cc1)c1cccc(F)c1 | – | – | – | – | – | –
Cc1cc(N)n(-c2ccc3ccccc3c2)n1 | – | 96 | – | – | – | –
Nc1cc2nn(-c3ccccc3)nc2cc1Cl | – | – | – | – | – | 66
C/C(=N\OC(=O)C1CC1)C1CC1c1ccc(F)cc1 (stereo not given) | – | – | – | – | – | –
COC(=O)C1CCN(C2=C(NS(=O)(=O)c3ccc(Cl)cc3)C(=O)c3ccccc3C2=O)CC1 | – | – | – | – | · | –
Cc1ccc(CN2CCN(CC3CC4C=CC3C4)CC2)cc1 (stereo not given) | – | – | – | 72 | – | –
CC1(OC(=O)C2CCCC2)C(=O)C=C2C=C(c3ccsc3)N(CCCCO)C=C2C1=O (stereo not given) | – | – | 30 | – | · | –
CC(C)(C)c1cc(-c2csc(Nc3ccccc3)[n+]2Cc2ccc(C(=O)O)cc2)cc(C(C)(C)C)c1O | – | 88 | – | – | · | 92
CCOC(=O)C1CCCN(/C=C2\SC(=S)N(CC)C2=O)C1 (stereo not given) | – | – | – | – | · | –
CCOC(=O)C(Sc1nn(C)c(=S)s1)C(C)=O (stereo not given) | – | – | – | – | – | ·
O=C(c1ccccc1)c1coc2ccc(O)c(Cl)c12 | – | – | – | 92 | – | –
CCN1CCCC1CNCc1cccc(OC)c1OCc1ccc(F)cc1 (stereo not given) | – | – | – | 77 | – | –
Fc1ccccc1COc1ccc(Br)cc1CNCc1cccnc1 | – | – | – | – | – | –
CCOc1ccccc1NC(=O)CSc1ccc([N+](=O)[O-])cc1 | – | – | – | – | – | –
Cn1c2ccccc2c(=O)c2c(=O)n(Cc3ccco3)c(-c3ccc(C(C)(C)C)cc3)nc21 | – | 52 | – | – | · | –
COc1ccc(NS(=O)(=O)c2cc(NC(=O)c3cccnc3Cl)ccc2N2CCCC2)cc1 | – | – | + | – | · | –
O=C(c1cccs1)N1CCC(Cc2ccccc2)CC1 | – | – | – | – | – | –
O=C(Nc1ccncc1)c1ccc(F)cc1 | – | – | – | – | – | –
O=C(Nc1ccc(N2CCCC2)cc1)c1ccc2ccccc2c1 | – | – | – | – | – | 74
O=C(COC(=O)c1ccc(Br)cc1)NCc1ccccc1 | – | – | – | – | – | –
O=C(Nc1nnc(C23CC4CC(CC(C4)C2)C3)s1)c1ccc(N2C(=O)CCC2=O)cc1 | 62[fluorescence artefact?] | – | – | – | – | –
COc1ccccc1NC(c1cccnc1)c1ccc2cccnc2c1O (stereo not given) | – | – | – | – | – | 51
COc1ccc(CNC(=O)CCS(=O)(=O)Cc2cccc(Cl)c2)c(OC)c1 | – | – | – | – | – | –
O=C1CCCC2=C1C(c1ccc(Cl)cc1)C1C(=O)c3ccccc3C1=N2 (stereo not given) | – | – | – | – | – | –
O=C1CCCC2=C1C(c1ccccc1)C1C(=O)c3ccccc3C1=N2 (stereo not given) | – | – | – | – | – | 58.3
Cc1ccccc1Nc1nnc(SCC(=O)c2c(N)n(C)c(=O)n(C)c2=O)s1 | – | – | – | – | – | –
CN(CC(=O)Nc1cccc(C#N)c1)Cc1ccc(Cl)cc1 | – | 86 | – | – | – | –
Cc1ccc(NC(=O)COC(=O)Cc2ccsc2)c(C)c1 | – | – | – | – | – | –
S=c1[nH]nc(-c2ccncc2)n1/N=C/c1cn(-c2ccccc2)nc1-c1ccccc1 | – | – | – | – | · | –
